In PubChem BioAssay (EPA / NIEHS):
Calls of active or inactive are those of the source. The calls were made as follows: active = hit-call score of the fitted dose curve at least 0.9, where 1 is the maximum; inactive = score below 0.9.

Columns and labels:
[1] = ATG_CRE_CIS: Attagene CIS-FACTORIAL HepG2 Assay for human cAMP Responsive Element (CRE) binding protein 3 (AID 2282926); conditions: HepG2 CRE cis-reporter, Attagene multiplexed mRNA; actives raise or lower the signal
Method in brief: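 Induced reporter mRNA from a CRE cis element, measured in HepG2 among many multiplexed units at 24 h. Detection used RT-PCR plus capillary electrophoresis of fluorescent fragments; DMSO served as negative control.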

[2] = target: CCAAT/enhancer-binding protein beta (Homo sapiens) (UniProt P17676); experiment: ATG_C_EBP_CIS: Attagene CIS-FACTORIAL HepG2 Assay for human CCAAT/Enhancer Binding Protein (C/EBP) beta (AID 2282927); conditions: HepG2 Attagene cis-factorial transcription factor reporter; actives raise or lower the signal
Chain of CCAAT/enhancer-binding protein beta (Homo sapiens) (P17676 whole entry, looked up): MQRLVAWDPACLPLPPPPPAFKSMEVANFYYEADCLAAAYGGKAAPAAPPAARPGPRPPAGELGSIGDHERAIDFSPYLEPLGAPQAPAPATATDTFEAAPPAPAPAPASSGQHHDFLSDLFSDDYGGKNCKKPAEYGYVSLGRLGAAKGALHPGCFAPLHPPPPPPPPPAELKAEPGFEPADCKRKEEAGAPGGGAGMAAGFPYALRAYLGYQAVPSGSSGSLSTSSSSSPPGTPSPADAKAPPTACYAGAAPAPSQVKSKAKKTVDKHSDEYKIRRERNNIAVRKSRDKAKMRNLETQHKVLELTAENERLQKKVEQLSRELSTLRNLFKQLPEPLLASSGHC
Method in brief: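 RT-PCR/capillary electrophoresis fluorescence of reporter mRNA, 24 h post-dose, in HepG2 cells carrying transfected cis-promoter reporter units. Bidirectional curve fitting against DMSO baseline captures gain or loss of signal.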

[3] = ATG_DR4_LXR_CIS: Attagene CIS-FACTORIAL HepG2 Assay for human Liver X Receptor (LXR), DR4 submotif (AID 2282929); conditions: HepG2 Attagene DR4 cis-reporter, mRNA transcription; actives raise or lower the signal
Method in brief: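 Total RNA from 24 h-treated, MRTU-transfected HepG2 cells underwent reverse transcription, PCR, fluorescent primer extension and restriction digestion before capillary electrophoresis. Both increases and decreases in reporter signal were fitted against DMSO.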

[4] = ATG_AP_1_CIS: Attagene CIS-FACTORIAL HepG2 Assay for human Activator Protein 1 (AP-1) (AID 2282931); conditions: HepG2 Attagene cis-factorial AP-1 reporter mRNA; actives raise or lower the signal
Method in brief: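 HepG2, transient cis-reporter transfection; 24 h; readout RT-PCR/CE fluorescence; DMSO baseline, gain and loss fitted.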

[5] = ATG_AP_2_CIS: Attagene CIS-FACTORIAL HepG2 Assay for human Activator Protein 2 (AP-2) (AID 2282932); conditions: HepG2 AP-2 cis-reporter, Attagene transcription factor profiling; actives raise or lower the signal
Method in brief: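 Cells (HepG2) transfected with promoter-driven reporter constructs, treated 24 h. Total RNA reverse-transcribed, reporter cDNA PCR-amplified, FAM-labelled by primer extension, digested, resolved by capillary electrophoresis. Activity fitted both directions versus DMSO.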

[6] = target: Transcription factor E2F1 (Homo sapiens) (UniProt Q01094); experiment: ATG_E2F_CIS: Attagene CIS-FACTORIAL HepG2 Assay for human E2F Transcription Factor 1 (AID 2282935); conditions: HepG2 Attagene cis-reporter, E2F reporter RNA transcripts; actives raise or lower the signal
Chain of Transcription factor E2F1 (Homo sapiens) (Q01094 whole entry, looked up): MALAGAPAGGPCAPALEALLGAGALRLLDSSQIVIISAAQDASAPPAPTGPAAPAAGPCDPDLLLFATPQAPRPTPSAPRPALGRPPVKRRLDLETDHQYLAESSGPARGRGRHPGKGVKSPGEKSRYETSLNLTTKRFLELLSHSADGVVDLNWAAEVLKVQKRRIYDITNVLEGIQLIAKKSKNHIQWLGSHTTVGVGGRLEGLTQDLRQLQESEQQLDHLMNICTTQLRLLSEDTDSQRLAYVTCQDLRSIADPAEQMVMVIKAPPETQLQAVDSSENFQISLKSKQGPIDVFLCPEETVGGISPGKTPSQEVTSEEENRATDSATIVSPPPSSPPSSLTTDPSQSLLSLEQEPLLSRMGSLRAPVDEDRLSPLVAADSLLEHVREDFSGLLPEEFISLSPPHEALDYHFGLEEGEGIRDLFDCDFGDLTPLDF
Method in brief: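 First, HepG2 cells were transfected with reporter transcription units. Next, they were dosed for 24 h. Then RNA was isolated, converted to cDNA, PCR-amplified, FAM-labeled, HpaI-digested and analyzed by capillary electrophoresis.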

[7] = ATG_E_Box_CIS: Attagene CIS-FACTORIAL HepG2 Assay for human Enhancer Box (E-box) (AID 2282936); conditions: HepG2 E-box cis-reporter transcription, actives raise or lower the signal
Method in brief: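 Endogenous transcription factor activity was sensed in human HepG2 liver cells through transfected cis-promoter reporter units. After 24 h of dosing, total RNA was reverse-transcribed and reporter cDNA resolved by capillary electrophoresis.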

[8] = ATG_M_61_CIS: Attagene CIS-FACTORIAL HepG2 Assay for M61 Transcription Factor (Internal Marker) (AID 2282937); conditions: HepG2 Attagene CIS-FACTORIAL M61 internal marker reporter; actives raise or lower the signal
Method in brief: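 Transfect HepG2 with MRTUs; dose 24 h; isolate RNA; reverse-transcribe with DNase I treatment; PCR-amplify, FAM-label and cut with HpaI for 2 h at 37 C; resolve by CE. Bidirectional fitting against DMSO.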

[9] = ATG_M_19_CIS: Attagene CIS-FACTORIAL HepG2 Assay for M19 Transcription Factor (Internal Marker) (AID 2282939); conditions: HepG2 Attagene CIS-FACTORIAL M19 internal marker reporter; actives raise or lower the signal
Method in brief: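 Following a 24 h exposure, RNA from transfected HepG2 cells was reverse-transcribed, PCR-amplified with reporter-specific primers, end-labelled with 6-FAM and HpaI-digested before capillary separation. Values represent gain or loss versus DMSO.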

[10] = ATG_Ets_CIS: Attagene CIS-FACTORIAL HepG2 Assay for human Erythroblast Transformation Specific (ETS) (AID 2282941); conditions: HepG2 ETS cis-reporter transcription, actives raise or lower the signal
Method in brief: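 Cis-regulated reporter mRNA induction in HepG2 (transient transfection), 24 h exposure, RT-PCR plus capillary electrophoresis detection; DMSO serves as negative control and baseline.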

[11] = target: Hepatocyte nuclear factor 3-beta (Homo sapiens) (UniProt Q9Y261); experiment: ATG_FoxA2_CIS: Attagene CIS-FACTORIAL HepG2 Assay for human Forkhead box A2 (FOXA2) (AID 2282942); conditions: HepG2 cis-reporter transcription factor activity, 24 h; actives raise or lower the signal
Chain of Hepatocyte nuclear factor 3-beta (Homo sapiens) (Q9Y261 whole entry, looked up): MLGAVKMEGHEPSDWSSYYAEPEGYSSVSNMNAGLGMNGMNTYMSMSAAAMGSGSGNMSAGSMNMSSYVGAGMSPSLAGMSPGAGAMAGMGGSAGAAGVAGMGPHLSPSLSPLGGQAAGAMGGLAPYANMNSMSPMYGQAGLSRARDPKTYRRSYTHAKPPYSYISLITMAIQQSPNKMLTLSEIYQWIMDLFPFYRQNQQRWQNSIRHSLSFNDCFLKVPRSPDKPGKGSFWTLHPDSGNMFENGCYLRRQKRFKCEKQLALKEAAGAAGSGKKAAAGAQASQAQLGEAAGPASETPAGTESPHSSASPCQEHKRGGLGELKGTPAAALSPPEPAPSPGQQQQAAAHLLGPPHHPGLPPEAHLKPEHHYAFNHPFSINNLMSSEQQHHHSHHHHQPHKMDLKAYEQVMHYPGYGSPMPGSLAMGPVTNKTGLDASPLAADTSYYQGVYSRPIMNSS
Method in brief: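 24 h dosing of HepG2 bearing cis-reporter constructs; mRNA readout by RT-PCR/CE fluorescence; bidirectional fit, DMSO baseline.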

[12] = ATG_FoxO_CIS: Attagene CIS-FACTORIAL HepG2 Assay for human Forkhead box O (FoxO) (AID 2282943); conditions: HepG2 Attagene cis-reporter, FoxO element, mRNA; actives raise or lower the signal
Method in brief: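 HepG2 cells transiently transfected with cis-promoter-driven multiple reporter transcription units; 24 h after chemical dosing, reporter mRNA quantified by RT-PCR, fluorescent primer extension, HpaI digestion and capillary electrophoresis. Bidirectional fitting versus DMSO baseline.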

[13] = ATG_GATA_CIS: Attagene CIS-FACTORIAL HepG2 Assay for human GATA Binding Protein (AID 2282944); conditions: HepG2 GATA cis-element reporter, Attagene multiplex mRNA; actives raise or lower the signal
Method in brief: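 DMSO serves as negative control and baseline for bidirectional fitting of reporter mRNA changes. HepG2 cells bearing transiently transfected cis-promoter reporters were exposed 24 h; transcripts detected via RT-PCR and capillary electrophoresis.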

[14] = ATG_GLI_CIS: Attagene CIS-FACTORIAL HepG2 Assay for human Zinc Finger Protein GLI1 (AID 2282945); conditions: HepG2, Attagene cis-factorial reporter mRNA, GLI element; actives raise or lower the signal
Method in brief: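 HepG2 cells transiently transfected with cis-promoter multiplexed reporter units report endogenous transcription factor activity. After 24 h chemical exposure, reporter mRNA was quantified by RT-PCR, 6-FAM labelling, HpaI digestion and capillary electrophoresis, with bidirectional fitting against DMSO.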

[15] = target: Aryl hydrocarbon receptor (Homo sapiens) (UniProt P35869); experiment: ATG_Ahr_CIS: Attagene CIS-FACTORIAL HepG2 Assay for human Aryl Hydrocarbon Receptor (Ahr) (AID 2282930); conditions: HepG2 AhR cis-factorial reporter transcription; actives raise or lower the signal
Chain of Aryl hydrocarbon receptor (Homo sapiens) (P35869 whole entry, looked up): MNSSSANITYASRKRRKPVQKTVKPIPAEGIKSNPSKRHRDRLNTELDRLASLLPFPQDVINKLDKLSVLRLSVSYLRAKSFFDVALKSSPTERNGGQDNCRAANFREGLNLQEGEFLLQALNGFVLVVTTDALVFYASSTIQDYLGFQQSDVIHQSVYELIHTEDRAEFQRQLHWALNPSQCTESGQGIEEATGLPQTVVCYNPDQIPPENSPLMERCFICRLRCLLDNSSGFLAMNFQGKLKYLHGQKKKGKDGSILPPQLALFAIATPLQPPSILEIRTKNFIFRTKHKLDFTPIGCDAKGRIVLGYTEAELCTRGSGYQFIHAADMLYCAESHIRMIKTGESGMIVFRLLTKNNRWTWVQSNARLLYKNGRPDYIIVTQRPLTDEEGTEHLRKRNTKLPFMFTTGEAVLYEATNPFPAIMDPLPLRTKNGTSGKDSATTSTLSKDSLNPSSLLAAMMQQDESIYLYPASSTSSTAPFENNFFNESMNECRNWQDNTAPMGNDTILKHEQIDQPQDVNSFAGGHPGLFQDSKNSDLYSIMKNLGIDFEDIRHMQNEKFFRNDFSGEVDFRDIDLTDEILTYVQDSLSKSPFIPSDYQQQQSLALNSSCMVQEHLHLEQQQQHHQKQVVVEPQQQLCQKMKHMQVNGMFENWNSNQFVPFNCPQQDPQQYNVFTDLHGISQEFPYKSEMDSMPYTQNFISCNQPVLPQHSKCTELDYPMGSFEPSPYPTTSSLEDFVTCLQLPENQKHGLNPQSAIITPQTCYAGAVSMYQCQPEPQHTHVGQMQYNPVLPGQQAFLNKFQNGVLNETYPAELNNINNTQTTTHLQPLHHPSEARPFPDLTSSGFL
Method in brief: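 HepG2 cells transiently transfected with cis-element-driven multiplexed reporter transcription units; endogenous transcription factor activity measured as reporter mRNA 24 h after dosing. RT-PCR, 6-FAM labelling, HpaI digestion, capillary electrophoresis; bidirectional fitting versus DMSO baseline.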

[16] = ATG_BRE_CIS: Attagene CIS-FACTORIAL HepG2 Assay for human Bone Morphogenetic Protein (BMP) Response Element (BRE) (AID 2282933); conditions: HepG2 BMP response element reporter, Attagene transcription factor profiling; actives raise or lower the signal
Method in brief: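 Gain- or loss-of-signal was derived by bidirectional fitting against DMSO controls. The signal came from reporter mRNA, measured by RT-PCR and capillary electrophoresis, in HepG2 cells transiently carrying multiple reporter units and dosed for 24 h.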

[17] = ATG_EGR_CIS: Attagene CIS-FACTORIAL HepG2 Assay for human Early Growth Response 1 (EGR1) (AID 2282938); conditions: HepG2 Attagene CIS-FACTORIAL EGR reporter mRNA; actives raise or lower the signal
Method in brief: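 After a 24 h treatment of transiently transfected HepG2 cells, total RNA was reverse-transcribed and reporter sequences PCR-amplified, labelled and run on capillary electrophoresis. Reporters sit under cis-regulatory promoters sensing endogenous factors.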

[18] = ATG_ERE_CIS: Attagene CIS-FACTORIAL HepG2 Assay for Estrogen Response Element (ERE) (AID 2282940); conditions: HepG2 ERE cis-reporter, Attagene RNA transcript; actives raise or lower the signal
Method in brief: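 HepG2, transient cis-reporter units, 24 h exposure. RNA isolated, oligo(dT) RT, reporter-specific PCR, FAM extension, HpaI cut, CE detection. Gain/loss-of-signal vs DMSO.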

[19] = ATG_CMV_CIS: Attagene CIS-FACTORIAL HepG2 Assay for human CMV (Internal Marker) (AID 2282928); conditions: HepG2 CMV promoter reporter, transcription factor profiling; actives raise or lower the signal;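 also: endpoint acts as a background internal control marker rather than a target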
Method in brief: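 24 h chemical treatment, HepG2 with transient multi-reporter transfection; RNA → oligo(dT) RT → PCR → 6-FAM extension → HpaI digest → CE fluorescence. Bidirectional fit, DMSO negative control.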

[20] = target: Retinoic acid receptor alpha (Homo sapiens) (UniProt P10276); experiment: ATG_DR5_RAR_CIS: Attagene CIS-FACTORIAL HepG2 Assay for human Retinoic Acid Receptor Alpha (RARE), DR5 submotif (AID 2282934); conditions: HepG2 Attagene cis-factorial RARE DR5 reporter, mRNA; actives raise or lower the signal
Chain of Retinoic acid receptor alpha (Homo sapiens) (P10276 whole entry, looked up): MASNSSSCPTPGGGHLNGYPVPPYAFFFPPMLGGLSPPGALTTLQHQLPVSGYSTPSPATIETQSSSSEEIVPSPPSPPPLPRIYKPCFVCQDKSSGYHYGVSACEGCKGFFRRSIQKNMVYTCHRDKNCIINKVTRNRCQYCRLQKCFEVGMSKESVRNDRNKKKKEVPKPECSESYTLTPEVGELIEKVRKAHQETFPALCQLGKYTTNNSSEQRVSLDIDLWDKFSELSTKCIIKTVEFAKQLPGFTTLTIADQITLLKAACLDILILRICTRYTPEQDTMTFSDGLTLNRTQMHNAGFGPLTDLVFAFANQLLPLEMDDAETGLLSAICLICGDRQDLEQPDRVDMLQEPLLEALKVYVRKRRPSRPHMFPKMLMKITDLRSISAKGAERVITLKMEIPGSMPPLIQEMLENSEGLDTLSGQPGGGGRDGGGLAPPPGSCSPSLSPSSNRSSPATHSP
Method in brief: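 HepG2 cells transiently transfected with multiplexed reporter units under cis (DR5 RARE) promoters, so endogenous transcription factor activity is measured. After 24 h compound exposure, reporter mRNA is quantified by RT-PCR with fluorescent labelling and capillary electrophoresis; bidirectional fitting versus DMSO.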

Measured: AC50

c1ccc2[nH]ccc2c1
not listed: [15] | [16] | [17] | [18] | [19] | [20]
inactive: all other assays above

CCC/C=C/C=O
not listed: [4] | [19] | [20]
inactive: all other assays above

C=C(C)[C@@H]1CC[C@@H](C)C[C@@H]1O
not listed: [9] | [16] | [18] | [19] | [20]
inactive: all other assays above

CCCCCCCCCCCCSC
not listed: [18] | [19] | [20]
inactive: all other assays above

C=CC(=O)NCOCC(C)C
not listed: [3] | [9] | [10] | [15] | [16] | [18] | [20]
inactive: all other assays above

CSc1nc(NC2CC2)nc(NC(C)(C)C)n1
active: [19] 60.5 µM
not listed: [3] | [4] | [15] | [18]
inactive: all other assays above

Cc1ccccc1C=O
active: [15] 53.5 µM
not listed: [4] | [19] | [20]
inactive: all other assays above

CC(C)OP(=O)(CP(=O)(OC(C)C)OC(C)C)OC(C)C
not listed: [8] | [10] | [17] | [19] | [20]
inactive: all other assays above

CCCOCC(C)O (configuration not stated)
not listed: [18] | [19]
inactive: all other assays above

O=c1[nH]c(=O)n([C@H]2CCCO2)cc1F
not listed: [18] | [19]
inactive: all other assays above

CCCCCCCCCCCCCCCC(=O)OC[C@H](O)[C@H]1OC(=O)C(O)=C1O
active: [1] 29.3 µM | [2] 67.7 µM | [3] 76.2 µM | [15] 78 µM | [16] 9.68 µM | [11] 159 µM
not listed: [19] | [20]
inactive: all other assays above

COC(=O)c1ccc(C)cc1
not listed: [7] | [19] | [20]
inactive: all other assays above

CC(=O)O[C@]1(C(C)=O)CC[C@H]2[C@@H]3C[C@H](C)C4=CC(=O)CC[C@]4(C)[C@H]3CC[C@@]21C
active: [18] 9.49 µM
not listed: [3] | [9] | [13] | [15] | [20]
inactive: all other assays above

Clc1ccc2c(c1)C(N1CCNCC1)=Nc1ccccc1O2
active: [2] 51 µM | [15] 41.1 µM | [17] 26.6 µM
not listed: [19] | [20]
inactive: all other assays above

COc1cc(C)cc(O)c1
not listed: [10] | [15] | [18] | [19] | [20]
inactive: all other assays above

CCCCOCCOCCOCCOCCO
not listed: [3] | [4] | [7] | [18] | [19] | [20]
inactive: all other assays above
